High-throughput results deposited in PubChem by several laboratories.
tim10-1 inh: inhibits growth of tim10-1 mutant yeast. S. cerevisiae tim10-1 ts strain growth, BacTiter-Glo, 24 h. 2.2% of 330,000 active. inhibition, % at 20 µM;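 active = inhibition of at least 40%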;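 note: mutant grown at 25 °C; 0% = DMSO wells with yeast and 100% = wells holding no yeast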
tim23-1 inh: inhibits growth of tim23-1 mutant yeast. 1.3% of 330,000 active. inhibition, % at 20 µM. S. cerevisiae tim23-1 growth, BacTiter-Glo luminescence, 24 h. AID 463212;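 active = growth inhibition of the mutant yeast at or above 50%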;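 note: temperature-sensitive mutant grown at 25 °C; plate controls were DMSO-treated mutant yeast for no effect and medium wells lacking yeast for full effect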
SKKanGAS inh: SKKanGAS growth inhibition. S. pyogenes SKKanGAS, kanamycin growth, BacTiter-Glo, 6 h. inhibition, % at 7.5 µM. 1.3% of 300,000 active;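 active = mean replicate score, as percent of positive control median, at least 50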;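 note: strain carries kanamycin resistance gene driven by streptokinase promoter and grows in 40 µg/ml kanamycin; loss of luminescence reflects streptokinase promoter inhibition or plain growth inhibition; 0% = median of DMSO wells and 100% = positive control at its reference dose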
TIM10 inh: TIM10 yeast growth inhibition; S. cerevisiae TIM10 strain growth, BacTiter-Glo luminescence, 24 h; inhibition, % at 10 µM; 1.4% of 330,000 active;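 active = inhibition of 40% or more at the single tested concentration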;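 note: wild-type TIM10 isogenic control strain grown at permissive 25 °C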
EBI2 block: EBI2 (human) antagonism; P32249; EBI2 beta-arrestin recruitment, luminescence, 7a,25-OHC stimulated; inhibition, % at 5 µM; 0.81% of 360,000 active; AID 651636; in the data active = inhibition above about 38%;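 note: enzyme fragment complementation signal reports receptor beta-arrestin coupling in cells; 0% = agonist plus DMSO wells and 100% = wells without agonist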
Target sequence (P32249 whole entry, looked up, the tested form may be a part): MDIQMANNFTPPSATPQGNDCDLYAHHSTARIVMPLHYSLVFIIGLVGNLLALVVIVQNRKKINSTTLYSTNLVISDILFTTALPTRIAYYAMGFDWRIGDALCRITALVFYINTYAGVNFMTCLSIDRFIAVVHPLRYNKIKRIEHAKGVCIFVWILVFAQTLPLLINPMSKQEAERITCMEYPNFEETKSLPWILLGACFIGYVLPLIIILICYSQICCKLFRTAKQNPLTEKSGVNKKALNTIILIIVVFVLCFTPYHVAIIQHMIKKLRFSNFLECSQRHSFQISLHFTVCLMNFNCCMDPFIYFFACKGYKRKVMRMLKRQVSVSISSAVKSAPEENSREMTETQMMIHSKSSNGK
PfHsp90 set2: inhibits growth of yeast expressing Plasmodium falciparum Hsp90; S. cerevisiae expressing PfHsp90, BacTiter-Glo ATP, 48 h; yeast lacking PDR1 and PDR3 efflux regulators; inhibition, % at 9.4 µM; 0.32% of 310,000 active;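 active = every replicate shows inhibition above about 80%, whatever the replicate mean, limit read from the data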;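 note: 0% = DMSO neutral controls and 100% = 20 µM radicicol positive controls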
tim10-1 conf: tim10-1 yeast growth inhibition, confirmed; shares compounds with tim10-1 inh; S. cerevisiae tim10-1 ts strain growth, BacTiter-Glo, 24 h; inhibition, % at 20 µM; 56% of 7,400 active; AID 463213;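 active = inhibition of yeast growth at or above a set limit in either of two repeat tests at 20 µM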;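 note: tim10-1 mutant grown at permissive 25 °C to find synthetic lethal compounds; 0% = DMSO yeast wells and 100% = medium wells without yeast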
tim10 confirm: confirmation of TIM10 yeast growth inhibitors; shares compounds with TIM10 inh; S. cerevisiae tim10 strain growth, BacTiter-Glo luminescence, 24 h; inhibition, % at 10 µM; 63% of 4,600 active; AID 463215;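 active = inhibition of yeast growth at or above a set limit in either of two replicates at 10 µM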;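 note: this counterscreen used the strain with wild-type TIM10; 0% = yeast with DMSO and 100% = medium wells lacking yeast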
* = called active by the depositor; u = inconclusive; x = no result given; ! = not active in a repeat. Only some compounds are listed: those with a hit (about 4.7% of all), similar ones and a draw of the others.

SMILES	tim10-1 inh	tim23-1 inh	SKKanGAS inh	TIM10 inh	EBI2 block	PfHsp90 set2	tim10-1 conf	tim10 confirm
Oc1ccc(/C=N/Nc2ncc(Cl)cc2Cl)cc1	45*	25	-3	22	13	-14	11	x
Cc1cc2cc(C)c(NCCNC(=O)c3ccccc3Cl)nc2cc1C	42*	33	-1	44*	-12	18	30	26
CC1=CC(C)(C)N(C(=O)c2ccccc2)c2ccccc21	29	25	11	16	21	-20	x	x
O=C1CCCCC1C(O)(C(=O)c1ccccc1)c1ccccc1 (centres undefined)	x	x	x	x	12	x	x	x
CC(C)NC(=O)c1cc(-c2ccc(F)cc2OC(C)C)n[nH]1	x	x	x	x	-5	x	x	x
Cc1cc(=O)[nH]c(Nc2cccc(Cl)c2C)n1	-5	-9	-2	4	-2	18	x	x
O=C(Nc1nnc(S(=O)(=O)N2CCOCC2)s1)c1ccccc1F	3	23	14	16	3	6	x	x
CCOC(=O)C(C(=O)OCC)C(Nc1ccc(Br)cc1)c1ccccc1 (centres undefined)	51*	45	-3	51*	-31	12	39*	52*
COc1ccc(C(=O)Nc2nc(-c3cccs3)c(NC(C)=O)s2)cc1	-1	-25	5	-46	-2	14	x	x
Oc1cccc(/C=N/N(Cc2ccccc2)c2ccccc2)c1	53*	36	u	48*	13	x	26	41*
Cn1c(=O)c2c(nc(N3CCN(c4ccccn4)CC3)n2Cc2ccccc2Cl)n(C)c1=O	43*	24	-7	51*	-1	-25	28	35*
Cc1nn(-c2ccccc2)c(C)c1/C=N/n1c(-c2ccc(C(C)(C)C)cc2)n[nH]c1=S	47*	46	87*	44*	14	-15	33*	44*
CCOC(=O)c1cnc2ccc(OC)cc2c1Nc1ccc2c(c1)OCCO2	56*	48	6	43*	22	0	48*	14
COc1ccc(-c2csc3ncnc(N4CCN(C(=O)c5ccco5)CC4)c23)cc1	35	32	3	25	21	-12	x	x
CCCCn1cnc2c(oc3nc4c(cc32)CCCC4)c1=O	-20	23	-1	18	0	18	x	x
CCN1c2ccccc2-c2nc3ccccc3n2C1c1ccco1 (centres undefined)	30	35	2	40*	22	-14	x	35*
Cc1cc(C)cc(C(O)c2ncc(-c3ccccc3Cl)[nH]2)c1 (centres undefined)	x	x	x	x	-6	x	x	x
CC(C)N1C/C(=C/c2ccsc2)C(=O)/C(=C/c2ccsc2)C1	40*	22	2	46*	3	4	28	34*
Cc1ccc(C2CC(=O)NC(SCc3ccccc3)=C2C#N)cc1 (centres undefined)	24	27	1	22	5	8	x	x
CCOc1ccc(S(=O)(=O)N2CCCCC2)cc1NS(=O)(=O)c1cccs1	13	4	x	16	-5	7	x	x
NC(=O)c1ccc[n+](CC(=O)c2cccc([N+](=O)[O-])c2)c1	6	-11	2	-2	-6	4	x	x
Cc1ccc(-c2nn(-c3ccccc3)cc2C=O)o1	63*	-40	-3	72*	-8	15	64*	70*
CC(C)Cn1c(=S)[nH]c2cc(Cl)ccc21	43*	49	-2	50*	1	-7	18	26
Cc1ccc2c(c1)C1CN(C)CCC1N2C(=O)c1cccc(S(=O)(=O)N2CC(C)CC(C)C2)c1 (centres undefined)	47*	25	-4	55*	1	17	43*	38*
CC1(C)Oc2ccc(C(=O)N3CCCCC3)cc2N(CC(=O)NCc2ccccc2)C1=O	11	14	0	0	8	2	x	x
SMILES	tim10-1 inh	tim23-1 inh	SKKanGAS inh	TIM10 inh	EBI2 block	PfHsp90 set2	tim10-1 conf	tim10 confirm
CCOC(=O)/C=C/C(=O)OCC(=O)Nc1ccc(OC)c(Cl)c1	53*	40	-4	44*	-1	-12	41*	36*
CCCNC(=O)C1(C)CCCN(C(=O)c2cccc(C(F)(F)F)c2)C1 (centres undefined)	x	x	x	x	1	x	x	x
Cc1ccc(O)c(-c2cc(-c3ccccc3C)[nH]n2)c1	52*	-9	42	66*	33	-48	18	-1
COc1cccc(Nc2cc(N3CCOCC3)c3nonc3c2[N+](=O)[O-])c1	15	9	-2	8	5	-6	x	x
COc1cc(NC(=O)c2ncn[nH]2)cc(OC)c1OC	5	9	0	5	3	12	x	x
O=C(O)c1ccc(C(=O)c2cc([N+](=O)[O-])cc([N+](=O)[O-])c2)cc1	x	x	x	x	-16	8	x	x
CCOC(=O)c1sc(NC(=S)NC(=O)CC(C)C)cc1C	53*	7	-3	58*	-4	-26	42*	51*
O=C(c1ccc(S(=O)(=O)N2CCCCCC2)cc1)N1CCN(c2ccccc2)CC1	23	21	0	-5	20	-5	x	x
Cc1nc2oc3c(NCc4ccccc4)ncnc3c2c2c1COC(C)(C)C2	37	40	5	41*	17	13	x	25
O=S(=O)(CS(=O)(=O)c1ccccc1)c1ccccc1	x	x	x	x	-5	-26	x	x
CCn1c(=O)c(C(=O)NCc2ccccc2Cl)c(O)c2ccccc21	-10	35	39	3	-11	33	x	x
S=C(N/N=C/c1ccco1)NC1CC2CCC1C2 (centres undefined)	51*	49	4	42*	1	-10	36*	51*
CC(=O)N(C)/C=C1\Sc2ccccc2C1=O	-41	18	3	-22	2	8	x	x
N#CC1(C#N)CC(C=O)=C(N)C1(C#N)CC(=O)C12CC3CC(CC(C3)C1)C2 (centres undefined)	40*	48	9	48*	-8	22	48*	40*
Cc1ccc(COc2ccc(Br)cc2/C=N/O)cc1	51*	34	17	46*	21	-15	26	1
CCOc1ccc2cc(C3CC(c4ccco4)=NN3S(C)(=O)=O)c(=O)[nH]c2c1 (centres undefined)	2	11	-1	7	-8	18	x	x
Cc1ncc(CO)c(/C=N/NC(=S)Nc2ccc(Cl)c(Cl)c2)c1O	51*	20	66*	92*	-7	28	33*	38*
O=C(NCc1ccco1)c1ccccc1Nc1ccc(F)cc1	52*	47	x	44*	1	-5	47*	36*
